Here are results for 16 compounds from PubChem BioAssay (NCATS).

Several values for one entry are separate records, joined by “and”; a condition that tells them apart may be missing. Identical values can stand only once. Records with an inconclusive call do not appear. Unmarked numbers belong to inactive results. Activity calls are given as the source filed them. Calls follow the shape of the dose curve; as a rule, active = well fitted curve in the direction sought with a large enough effect; inconclusive = small, poorly fitted or top-dose-only effect, or another doubt; inactive = no such curve, though single readings can be large; an effect the other way counts as inactive or inconclusive.

For assay [1], the target named is Cellular tumor antigen p53 (Homo sapiens) (UniProt P04637). The assay can be described thus: Primary qHTS for small molecule compounds that upregulate eGFP-tagged delta133p53alpha (in N-terminal) cells. (AID 2060322). Also: nearly all actives have a fitted effect of over 75% in size. Also: potency is read from the fitted curve at half-maximal effect.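 As to activation: cells pre-induced with doxycycline then dosed without doxycycline; series mostly up to about 56 µM; 0% = DMSO vehicle and 100% = reference activator.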 The note with it: NCI-H358 eGFP-delta133p53alpha fluorescence, 24 h; activation: hits give high values. Put shortly:
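NCI-H358 cells pre-induced 24 h with 10 ng/ml doxycycline for eGFP-delta133p53alpha, plated dox-free and exposed 24 h at 37C to titrated compounds. Fixed, Hoechst-stained; gated GFP peak intensity by laser scanning cytometry, normalized to DMSO (0%) and 57.5 uM 5-azacytidine (100%).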
(Quantitative high-throughput screening tests each substance at several concentrations.)

Assay [2] concerns the target Aldehyde dehydrogenase, mitochondrial (Homo sapiens) (UniProt P05091). The assay is described as follows: qHTS for Inhibitors of the Aldehyde Dehydrogenase Family (ALDH2) Primary screen (AID 2061308).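 Also: plate controls were vehicle for no effect and reference inhibitor for full effect; nearly all actives have a fitted effect of over 55% in size.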
The target of assay [3] is Retinaldehyde dehydrogenase 3 (Homo sapiens) (UniProt P47895). The assay is described as follows: qHTS for Inhibitors of the Aldehyde Dehydrogenase Family (ALDH1A3) Primary screen (AID 2061315).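 Also: plate controls were DMSO vehicle for no effect and reference inhibitor for full effect.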
Assay [4] can be described thus: BET inhibitor-based combinations targeting novel dependencies in MECOM-rearranged (r) AML: SET-2 cell line (AID 2202231).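 Also: plate controls were DMSO treated cells for no effect and wells without cells for full effect; nearly all actives have a fitted effect of over 35% in size.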 The note with it: SET-2 AML cells viability, CellTiter-Glo luminescence, 48 h; viability: hits give low values, series mostly up to about 46 µM. Put shortly:
(§1)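 Each compound was tested at eleven concentrations on cells seeded at 500/well. After two days' incubation, ATP-based luminescence reported viability; responses relative to DMSO and blank wells yielded AUC and cell-line-centred Z-AUC.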
(In general: ATP-based viability assays read luminescence as a measure of living cells.)

Assay [5] can be described thus: BET inhibitor-based combinations targeting novel dependencies in MECOM-rearranged (r) AML: HNT-34 cell line (AID 2202234). Also: nearly all actives have a fitted effect of over 35% in size. Also: potency is read from the fitted curve at half-maximal effect. Put shortly: (§2)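 First, 500 cells per well were seeded; next, drugs were pinned as 11-point doses; then plates sat 48 hr in the incubator; finally CellTiter-Glo was added and luminescence read, with AUC and Z-AUC computed.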
A short description of assay [6]: BET inhibitor-based combinations targeting novel dependencies in MECOM-rearranged (r) AML: UCSD-AML1 cell line (AID 2202235). Also: nearly all actives have a fitted effect of over 40% in size. Also: potency is read from the fitted curve at half-maximal effect. Put shortly: as §2
The nature of assay [7]: BET inhibitor-based combinations targeting novel dependencies in MECOM-rearranged (r) AML: AML-191 cell line (AID 2202236; also: nearly all actives have a fitted effect of over 35% in size; also: potency is read from the fitted curve at half-maximal effect). Put shortly: as §1
Assay [8] can be described thus: BET inhibitor-based combinations targeting novel dependencies in MECOM-rearranged (r) AML: AML-194 cell line (AID 2202237; also: nearly all actives have a fitted effect of over 40% in size; also: potency is read from the fitted curve at half-maximal effect). In a few lines:
as §1

The nature of assay [9]: BET inhibitor-based combinations targeting novel dependencies in MECOM-rearranged (r) AML: MV-4-11 cell line (AID 2202233). Also: nearly all actives have a fitted effect of over 45% in size. Also: potency is read from the fitted curve at half-maximal effect. Put shortly:
as §2

Assay [10] in a line: BET inhibitor-based combinations targeting novel dependencies in MECOM-rearranged (r) AML: OCI-AML3 cell line (AID 2202232). Also: nearly all actives have a fitted effect of over 35% in size. Also: potency is read from the fitted curve at half-maximal effect. The note with it: Potency: OCI-AML3 viability. In a few lines:
as §1

Cellular tumor antigen p53 (Homo sapiens), sequence (P04637 whole entry, looked up): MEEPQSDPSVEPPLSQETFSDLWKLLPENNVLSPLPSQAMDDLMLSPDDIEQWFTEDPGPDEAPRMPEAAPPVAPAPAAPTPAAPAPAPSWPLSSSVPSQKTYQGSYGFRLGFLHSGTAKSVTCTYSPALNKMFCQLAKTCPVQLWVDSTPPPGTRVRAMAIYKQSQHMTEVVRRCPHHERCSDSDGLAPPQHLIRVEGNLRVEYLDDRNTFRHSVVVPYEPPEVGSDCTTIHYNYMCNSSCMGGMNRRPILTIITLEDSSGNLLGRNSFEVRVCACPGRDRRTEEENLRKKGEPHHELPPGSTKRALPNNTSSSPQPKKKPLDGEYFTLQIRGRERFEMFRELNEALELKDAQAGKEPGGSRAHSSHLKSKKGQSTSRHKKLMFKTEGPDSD

Regarding `O=C(O)CCCc1c[nH]c2ccccc12`, the activation in assay [1] was -8.68% and -9%. The Potency entry in assay [2], in assay [3], in assay [5], in [6], in assay [7] and in assay [8] was “inactive” each time. Also, in [4], the viability was 116%.

As for `CNc1nc(Nc2cnn([C@H]3CCN(C4COC4)C[C@@H]3F)c2Cl)ncc1C(F)(F)F`, in assay [1], the activation is -10.7% and -17.9%. The Potency entry in assay [2], in assay [3] and in [8] was “inactive” in each case. The viability in assay [4] is 94.3%. The Potency in assay [9] is 1.32 µM (active); in [7] it was 16.6 µM (active).

With `CS(=O)(=O)N(Cc1ccco1)CC(O)Cn1c2ccccc2c2ccccc21` (stereo not drawn), the activation in assay [1] is -2.66%. Besides, the Potency result in assay [2], in assay [3], in assay [5], in assay [7] and in assay [8] was “inactive” throughout. The viability in assay [4] was 98.8%.

Take `Nc1nc(Nc2ccc(S(N)(=O)=O)cc2)nn1C(=O)c1c(F)cccc1F`: the Potency in assay [1] was 24.3 µM (active) and 9.53 µM (active); in assay [10] it was 2.95 µM (active); in assay [9], 1.66 µM (active); in [6] it was 2.09 µM (active); in assay [7], 2.35 µM (active); in [8], 3.72 µM (active). Besides, the Potency result in assay [2] and in assay [3] was “inactive” each time.

Take `Cc1cc2c(F)c(Oc3ncnn4cc(OCC(C)OC(=O)C(C)N)c(C)c34)ccc2[nH]1` (stereo not drawn): in assay [1], the activation is -1.79%. Also, the Potency entry in assay [2] and in assay [3] was “inactive” in each case. For the same compound, the Potency in [10] and in assay [9] was 11.8 µM (active) in each case.

`CC(C)[C@@H](CS(=O)(=O)C(C)C)N1C(=O)[C@@](C)(CC(=O)O)C[C@H](c2cccc(Cl)c2)[C@H]1c1ccc(Cl)cc1`: the activation in [1] was 0.955% and -3.88%. Moreover, the Potency result in [2] and in assay [3] was “inactive” each time. In addition, the Potency is 2.35 µM (active) in assay [10]; 1.86 µM (active) in assay [9]; 1.66 µM (active) in assay [5]; 1.86 µM (active) in assay [6]; 2.35 µM (active) in assay [7].

`COc1nc(-c2ccc3c(c2)OCO3)n(-c2ccc(NC(=O)CSc3ccccc3)cc2)n1`: the activation in assay [1] is 2.57% and -11.7%. Besides, the Potency entry in [2], in assay [3], in [6], in [7] and in assay [8] was “inactive” throughout. In [4], the viability is 97.5%.

Take `Nc1cccc(-c2cc3c(Oc4cccc(O)c4)ncnc3[nH]2)c1`: the activation in [1] was -3.57%. Further, the Potency result in assay [2] and in assay [3] was “inactive” each time. The Potency was 13.2 µM (active) in assay [10]; 2.95 µM (active) in assay [9]; 0.468 µM (active) in assay [5]; 8.33 µM (active) in [6]; 3.32 µM (active) in assay [7]; 5.9 µM (active) in assay [8].

In the case of `Cc1[nH]c(/C=C2\C(=O)Nc3ccc(F)cc32)c(C)c1C(=O)NCCN1CCCC1`, the Potency in assay [1] was 2.69 µM (active); in assay [10], 8.11 µM (active); in assay [9], 0.0323 µM (active); in assay [5] it was 3.62 µM (active); in [6], 8.11 µM (active); in assay [7], 6.45 µM (active). Further, the Potency in assay [8] was 7.23 µM (active). The Potency entry in assay [2] and in [3] was “inactive” in each case.

For the compound `Cc1nc(N)ncc1-c1nc(N2CCOCC2)c2sc(C(C)(C)O)cc2n1`, in [1], the activation is 9.3%. For the same compound, the Potency result in assay [2] and in assay [3] was “inactive” in each case. The figures for the Potency in assay [10], in [9] and in assay [6] were 0.105 µM (active), 4.17 µM (active) and 1.32 µM (active), respectively.

For `CNC1CCC(N(Cc2cccc(-c3ccncc3)c2)C(=O)c2sc3ccccc3c2Cl)CC1` (stereo not drawn), the Potency in assay [1] was 24.3 µM (active) and 30.1 µM (active); in assay [10] it was 18.6 µM (active); in assay [9] it was 16.6 µM (active); in [5] it was 26.3 µM (active); in assay [8], 23.5 µM (active). The Potency entry in assay [2] and in assay [3] was “inactive” throughout.

Regarding `CCCOc1ccc(CCc2nc3cc(-c4c(C)noc4C)ccc3n2CCN2CCOCC2)cc1`, the activation in [1] was -35.8%. Moreover, the Potency result in assay [2] and in [3] was “inactive” each time. Moreover, the results for the Potency in [10] and in assay [9] were 16.6 µM (active) and 18.6 µM (active), respectively.

In the case of `Fc1ccc(-c2nc(-c3ccccc3F)[nH]c2-c2ccncc2)cc1`, the activation in assay [1] was 17%. The Potency entry in [2], in assay [3], in assay [10], in [9], in [5] and in [7] was “inactive” throughout. For the same compound, the Potency entry in assay [8] is “inactive”. In assay [6], the Potency was 4.17 µM (active).

Turning to `CC(=O)O[C@]1(C(C)=O)CC[C@H]2[C@@H]3C[C@H](C)C4=CC(=O)CC[C@]4(C)[C@H]3CC[C@@]21C`, the activation in assay [1] was -7.53% and -21%. In addition, the Potency result in assay [2] and in assay [3] was “inactive” each time. In addition, the Potency in assay [10] is 14.8 µM (active); in assay [9], 18.6 µM (active); in assay [5] it was 8.33 µM (active); in assay [6] it was 10.5 µM (active); in [7] it was 9.34 µM (active); in assay [8], 9.34 µM (active).

With `CCN1CCC(n2cc(CNc3cc(Cl)c4ncc(C#N)c(Nc5ccc(F)c(Cl)c5)c4c3)nn2)CC1`, the Potency in [1] was 16.9 µM (active); in [10], 16.6 µM (active); in assay [9], 20.9 µM (active). Moreover, the Potency result in [2], in assay [3] and in assay [6] was “inactive” each time.

In the case of `Cc1ccc(NC(=O)Nc2cc(C(F)(F)F)ccc2F)cc1Nc1ccc2c(c1)NC(=O)/C2=C\c1ccc[nH]1`, in [1], the activation is -0.477%. The Potency result in [2], in assay [3] and in assay [6] was “inactive” throughout. Also, the Potency in assay [10] was 20.9 µM (active); in assay [9] it was 16.6 µM (active); in [5], 26.3 µM (active); in assay [7] it was 20.9 µM (active).

As usually defined, the viability is a read-out of living cells in per cent, often relative to untreated cells.
